Results reported in PubChem BioAssay (NCI).
“And” between values parts separate entries of the source, which are not always exact repeats. Equal values may be shown once. Compounds without any hit were thinned out: in the full panel of roughly 83,000, 20% have a hit.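 Assay: single dose, 48 h. Readout: percent growth (0 = no net growth; negative = cell death). Active: <10.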 Where a structure was tested more than once in an assay, its records may differ in their call. The source made the active and inactive calls.

Legend:
Assay in all cases: NCI-60 one-dose screen, 48 h (100 = growth as untreated, 0 = no growth, -100 = all killed)
Conditions in all cases: 10 µM unless noted
[1] = test system: SK-MEL-2 melanoma
[2] = test system: EKVX NSCLC
[3] = test system: SN12C renal
[4] = test system: UO-31 renal
[5] = test system: TK-10 renal
[6] = test system: ACHN renal
[7] = test system: A498 renal
[8] = test system: CCRF-CEM leukemia
[9] = test system: MOLT-4 leukemia
[10] = test system: RPMI-8226 leukemia
[11] = test system: OVCAR-8 ovarian
[12] = test system: OVCAR-5 ovarian
[13] = test system: OVCAR-4 ovarian
[14] = test system: SK-OV-3 ovarian
[15] = test system: IGROV1 ovarian
[16] = test system: OVCAR-3 ovarian
[17] = test system: HS 578T breast
[18] = test system: NCI/ADR-RES ovarian
[19] = test system: SR leukemia
[20] = test system: CAKI-1 renal

## O=[N+]([O-])c1ccc(Oc2ccccc2)cc1
[1]
  growth: 112% (inactive) and 117% (inactive)
[2]
  growth: 100% (inactive) and 122% (inactive)
[3]
  growth: 120% (inactive) and 116% (inactive)
[4]
  growth: 80.1% (inactive) and 87.6% (inactive)
[5]
  growth: 97.9% (inactive) and 103% (inactive)
[6]
  growth: 106% (inactive) and 105% (inactive)
[7]
  growth: 106% (inactive) and 96.9% (inactive)
[8]
  growth: -24% (active) and 92.5% (inactive)
[9]
  growth: 96.5% (inactive) and 92.6% (inactive)
[10]
  growth: 79% (inactive) and 93.9% (inactive)
[11]
  growth: 109% (inactive) and 103% (inactive)
[12]
  growth: 96.1% (inactive) and 97.3% (inactive)
[13]
  growth: 113% (inactive) and 121% (inactive)
[14]
  growth: 109% (inactive) and 103% (inactive)
[15]
  growth: 84.4% (inactive) and 104% (inactive)
[16]
  growth: 111% (inactive)
[17]
  growth: 100% (inactive)
[18]
  growth: 96.2% (inactive) and 107% (inactive)

## COc1ccc(NC(=S)Nc2ccccn2)cc1
[1]
  growth: 94.6% (inactive)
[2]
  growth: 96.5% (inactive)
[3]
  growth: 100% (inactive)
[4]
  growth: 93.7% (inactive)
[5]
  growth: 102% (inactive)
[6]
  growth: 97.7% (inactive)
[7]
  growth: 83% (inactive)
[8]
  growth: 90.8% (inactive)
[9]
  growth: 91% (inactive)
[19]
  growth: 90.5% (inactive)
[10]
  growth: 93% (inactive)
[11]
  growth: 96.5% (inactive)
[12]
  growth: 97.7% (inactive)
[13]
  growth: 110% (inactive)
[14]
  growth: 98% (inactive)
[15]
  growth: 106% (inactive)
[16]
  growth: 97% (inactive)
[17]
  growth: 101% (inactive)
[18]
  growth: 99.8% (inactive)

## OC1CCC(Oc2cccc3cnc(Nc4ccc5nc[nH]c5c4)nc23)CC1 (stereo unspecified)
[1]
  growth: -33.7% (active) and 84.8% (inactive)
[2]
  growth: -33.9% (active) and 52.7% (inactive)
[3]
  growth: 10.2% (inactive) and 38.4% (inactive)
[4]
  growth: 8.29% (active) and 49.1% (inactive)
[5]
  growth: 6.96% (active) and 46.2% (inactive)
[6]
  growth: 12.8% (inactive) and 41.9% (inactive)
[20]
  growth: 13.5% (inactive) and 62.8% (inactive)
[7]
  growth: -32.6% (active) and 43.1% (inactive)
[19]
  growth: -15.3% (active) and -4.18% (active)
[10]
  growth: -16.7% (active) and 55% (inactive)
[11]
  growth: 5.91% (active) and 52.6% (inactive)
[12]
  growth: 24.2% (inactive) and 41.7% (inactive)
[13]
  growth: 15.7% (inactive) and 73.9% (inactive)
[14]
  growth: 8.38% (active) and 57.4% (inactive)
[15]
  growth: 19.1% (inactive) and 52.3% (inactive)
[16]
  growth: 5.57% (active) and 53.7% (inactive)
[17]
  growth: -7.28% (active) and 15.8% (inactive)
[18]
  growth: 9.41% (active) and 83.2% (inactive)

## CC(C)(C)c1ccc(O)c(CNC2CCCCC2)c1
[1]
  growth: 94.6% (inactive)
[2]
  growth: 108% (inactive)
[3]
  growth: 102% (inactive) and 91.4% (inactive)
[4]
  growth: 65.7% (inactive) and 78.9% (inactive)
[5]
  growth: 92.4% (inactive)
[6]
  growth: 116% (inactive) and 91.3% (inactive)
[7]
  growth: 110% (inactive) and 91.8% (inactive)
[8]
  growth: 91.8% (inactive) and 86.6% (inactive)
[9]
  growth: 98.1% (inactive) and 81.2% (inactive)
[19]
  growth: 80% (inactive) and 83.5% (inactive)
[10]
  growth: 82% (inactive) and 74.9% (inactive)
[11]
  growth: 101% (inactive) and 88.9% (inactive)
[12]
  growth: 106% (inactive) and 93% (inactive)
[13]
  growth: 82.8% (inactive)
[14]
  growth: 108% (inactive) and 97.8% (inactive)
[15]
  growth: 97.7% (inactive) and 92% (inactive)
[16]
  growth: 111% (inactive) and 92.8% (inactive)
[17]
  growth: 89.2% (inactive) and 89.9% (inactive)
[18]
  growth: 98.5% (inactive)

## CC(O)Cn1cnc2c1c(=O)n(C)c(=O)n2C (stereo unspecified)
[1]
  growth: 98.7% (inactive)
[2]
  growth: 100% (inactive)
[3]
  growth: 98.4% (inactive)
[4]
  growth: 88.7% (inactive)
[5]
  growth: 135% (inactive)
[6]
  growth: 98% (inactive)
[20]
  growth: 99.4% (inactive)
[7]
  growth: 110% (inactive)
[9]
  growth: 98.3% (inactive)
[11]
  growth: 97.6% (inactive)
[12]
  growth: 125% (inactive)
[13]
  growth: 96.5% (inactive)
[14]
  growth: 103% (inactive)
[15]
  growth: 90.6% (inactive)
[16]
  growth: 108% (inactive)
[18]
  growth: 112% (inactive)

## CN1C(=O)C(N=Nc2ccc([N+](=O)[O-])cc2)SC1=S (stereo unspecified)
[1]
  growth: 52.2% (inactive) and 60.1% (inactive)
[2]
  growth: 117% (inactive) and 82% (inactive)
[3]
  growth: 62.4% (inactive) and 69.3% (inactive)
[4]
  growth: 37.2% (inactive) and 49.9% (inactive)
[5]
  growth: 86.8% (inactive) and 101% (inactive)
[6]
  growth: 51.8% (inactive) and 56.5% (inactive)
[20]
  growth: 103% (inactive) and 75.3% (inactive)
[7]
  growth: 85.5% (inactive) and 89.6% (inactive)
[9]
  growth: 76.7% (inactive) and 70.5% (inactive)
[10]
  growth: 32.7% (inactive) and 10.8% (inactive)
[11]
  growth: 70.7% (inactive) and 72.4% (inactive)
[12]
  growth: 56.2% (inactive) and 51.5% (inactive)
[13]
  growth: 65.8% (inactive) and 76.7% (inactive)
[14]
  growth: 66.6% (inactive) and 69.2% (inactive)
[15]
  growth: 56.7% (inactive) and 71.7% (inactive)
[16]
  growth: 59.3% (inactive) and 62.7% (inactive)
[18]
  growth: 45.7% (inactive) and 15.5% (inactive)

## CCN(CC)CCCC(CNc1ccnc2cc(Cl)ccc12)c1ccc(Cl)cc1 (stereo unspecified)
[1]
  growth: -56.2% (active) and -67.7% (active)
[2]
  growth: -3.66% (active) and 12.1% (inactive)
[3]
  growth: -3.18% (active) and 84.7% (inactive)
[4]
  growth: -91.5% (active) and -65.7% (active)
[5]
  growth: -76.7% (active) and 14.7% (inactive)
[6]
  growth: -80.7% (active) and 2.15% (active)
[7]
  growth: 42.3% (inactive) and -81.8% (active)
[9]
  growth: -18% (active) and -51.4% (active)
[19]
  growth: -42.9% (active) and -57.7% (active)
[10]
  growth: -7.53% (active) and -24.9% (active)
[11]
  growth: 7.69% (active) and 8.6% (active)
[12]
  growth: 17.5% (inactive) and 62.9% (inactive)
[13]
  growth: -34.9% (active) and 14.3% (inactive)
[14]
  growth: 28% (inactive) and 99.4% (inactive)
[15]
  growth: -9.56% (active) and 20.2% (inactive)
[16]
  growth: 43% (inactive) and 19.9% (inactive)
[17]
  growth: 21.6% (inactive)
[18]
  growth: 19.5% (inactive) and 15.9% (inactive)

## Nc1cc(-c2cccc(OC(F)(F)F)c2)nc2ccc(N3CCCC3)cc12
[1]
  growth: 11.9% (inactive) and 37.9% (inactive) and 12.2% (inactive)
[2]
  growth: 30.1% (inactive) and 29.9% (inactive) and 38.4% (inactive)
[3]
  growth: 25.8% (inactive) and 27.9% (inactive) and 25.9% (inactive)
[4]
  growth: -6.86% (active) and 12.7% (inactive) and 14.1% (inactive)
[5]
  growth: 46.7% (inactive) and 44.3% (inactive) and 40.9% (inactive)
[6]
  growth: 27.4% (inactive) and 28.9% (inactive) and 26.3% (inactive)
[7]
  growth: 19.9% (inactive) and 22.5% (inactive) and -7.01% (active)
[8]
  growth: -15.1% (active) and 2.73% (active) and 4.3% (active)
[9]
  growth: 10.7% (inactive) and 12.7% (inactive) and 12.8% (inactive)
[19]
  growth: -22.2% (active) and -23.6% (active) and -23.8% (active)
[10]
  growth: 4.74% (active) and 17.6% (inactive) and 10.6% (inactive)
[11]
  growth: 11.4% (inactive) and 13.7% (inactive) and 7.39% (active)
[12]
  growth: 31.7% (inactive) and 38.4% (inactive) and 30.1% (inactive)
[13]
  growth: 52.5% (inactive) and 55.2% (inactive) and 56.6% (inactive)
[14]
  growth: 36% (inactive) and 5.93% (active)
[15]
  growth: 23.7% (inactive) and 25.6% (inactive) and 24.4% (inactive)
[16]
  growth: 4.65% (active) and 2.53% (active) and -33% (active)
[18]
  growth: 5.44% (active) and 3.14% (active) and 11.7% (inactive)

## CN1CCN(Cc2occc(=O)c2O)CCN(C)CCN(Cc2occc(=O)c2O)CC1
[1]
  growth: 105% (inactive) and 64.9% (inactive)
[2]
  growth: 104% (inactive) and 62.8% (inactive)
[3]
  growth: 87.9% (inactive) and 82.7% (inactive)
[4]
  growth: 92.2% (inactive) and 66.6% (inactive)
[5]
  growth: 100% (inactive) and 65.2% (inactive)
[6]
  growth: 106% (inactive) and 94% (inactive)
[7]
  growth: 95.8% (inactive) and 13% (inactive)
[8]
  growth: 91.5% (inactive) and 49% (inactive)
[9]
  growth: 97.2% (inactive) and 47.9% (inactive)
[19]
  growth: 79.5% (inactive) and 31.1% (inactive)
[10]
  growth: 97.2% (inactive) and 29.5% (inactive)
[11]
  growth: 98.8% (inactive) and 64.2% (inactive)
[12]
  growth: 104% (inactive) and 72.1% (inactive)
[13]
  growth: 102% (inactive) and 77% (inactive)
[15]
  growth: 96.3% (inactive) and 54% (inactive)
[16]
  growth: 117% (inactive) and 28.6% (inactive)
[17]
  growth: 90.4% (inactive) and 84.2% (inactive)
[18]
  growth: 105% (inactive) and 78.7% (inactive)
